# Results published in PubChem BioAssay AID1347088 (National Center for Advancing Translational Sciences (NCATS), 2019).
# Results filed as inconclusive are left out. Unmarked numbers belong to inactive results. Calls of active or inactive are those of the source. Calls come from the whole dose curve.
# Assay: qHTS for Inhibitors of the Functional Ribonucleoprotein Complex (vRNP) of Lymphocytic Choriomeningitis Arenaviruses (LCMV): Viability assay - Alamar blue signal for LCMV Confirmatory Screen
# Conditions: LCMV vRNP confirmatory screen cells; series mostly up to 53.9 µM; viability change, negative = toxic: at the top concentration
SMILES,"viability change, negative = toxic",Potency
CCCCC/C(C=O)=C\c1ccccc1,-17.8%,
CC1OC(=O)[C@@H](C(C)C)NC(=O)C(C(C)C)OC(=O)[C@H](C(C)C)NC(=O)C(C)OC(=O)[C@@H](C(C)C)NC(=O)C(C(C)C)OC(=O)[C@H](C(C)C)NC(=O)C(C)OC(=O)[C@@H](C(C)C)NC(=O)C(C(C)C)OC(=O)[C@H](C(C)C)NC1=O (some centres undefined),,0.611 µM (active)
C=C1CC[C@@H]2[C@](C)(CO)[C@H](O)CC[C@@]2(C)[C@@H]1/C=C/C1=CCOC1=O,-3.58%,
COC(=O)c1nc(Cl)c(Cl)nc1N,,6.11 µM (active)
O=C(CCCN1CCN(c2ccc(F)cc2)CC1)NC1c2ccccc2CSc2ccccc21 (centres undefined),-20.7%,
Cc1cc2c(C(C)C)c(O)c(O)c(C=O)c2c(O)c1-c1c(C)cc2c(C(C)C)c(O)c(O)c(C=O)c2c1O,,27.3 µM (active)
Cc1ccc2c(c1)C1CN(C)CCC1N2 (centres undefined),-22.8% [at 19.4 µM],
O=c1ccc2ccc(O)c(O)c2o1,-6.63%,
CCCCCN=C(N)N/N=C/c1c[nH]c2ccc(OC)cc12,,9.68 µM (active)
NC(=O)N/N=C/c1ccc([N+](=O)[O-])o1,28.6%,
O=C1Cc2cc(CCN3CCN(c4nsc5ccccc45)CC3)c(Cl)cc2N1,,inactive
O=C(Nc1ccc(Cl)c(Cl)c1)C1CC1,10.2%,
Fc1ccc(CNc2ncnc3ccc(F)cc23)cc1,-18.6%,
CCn1c(-c2nonc2N)nc2cnc(Oc3cccc(NC(=O)c4ccc(OCCN5CCOCC5)cc4)c3)cc21,,24.3 µM (active)
O=C(Nc1ccccc1)Nc1ccc(-c2ccc(C(=O)[C@H]3CCC[C@H]3C(=O)O)cc2)cc1,-10.2%,
CCc1cncnc1N1CCN(Cc2nc3ccc(C(F)(F)F)cc3[nH]2)CC1,,35.2 µM (active)
Oc1cc(Cl)ccc1Oc1ccc(Cl)cc1Cl,,44.4 µM (active)
Cc1cnc(NC(=O)C2=C(O)c3ccccc3S(=O)(=O)N2C)s1,-23.7%,
CC(=O)[C@H]1CC[C@H]2[C@@H]3CCC4=CC(=O)CC[C@]4(C)[C@H]3CC[C@]12C,-24.7%,
Clc1nccc2c1ccc1ccccc12,-18.9%,
CC[C@@H](C(=O)O)[C@@H]1O[C@@H]([C@@H](C)[C@H](O)[C@H](C)C(=O)[C@H](CC)[C@H]2O[C@]3(C=C[C@@H](O)[C@]4(CC[C@@](C)([C@H]5CC[C@](O)(CC)[C@H](C)O5)O4)O3)[C@H](C)C[C@@H]2C)[C@@H](C)C[C@@H]1C,,4.44 µM (active)
CCC(C)c1nccnc1OC (centres undefined),-4.73% [at 110 µM],
Cc1cccc(-c2[nH]c(C(C)(C)C)nc2-c2ccc3c(c2)OCO3)n1,,4.32 µM (active)
COc1cc2c(cc1OC)CC(=O)N(CCCN(C)C[C@H]1Cc3cc(OC)c(OC)cc31)CC2,-11.1%,
